Assay results as given in ChEMBL document CHEMBL1961873, “Compounds: GSK PKIS; Assays: Nanosyn kinase panel” (2012).
Values joined by “and” are separate entries in the source; they are usually repeats but may differ in a detail not shown here. Equal values may be shown once.

Experiments:
[1] = tested on: Tyrosine-protein kinase ABL1 (Homo sapiens), P00519 [T315I]; conditions: at 1 µM
[2] = tested on: Tyrosine-protein kinase ABL1 (Homo sapiens), P00519 [Y253F]; conditions: at 0.1 µM
[3] = tested on: Tyrosine-protein kinase ABL1 (Homo sapiens), P00519 [Y253F]; conditions: at 1 µM
[4] = molecular target: Tyrosine-protein kinase ABL1 (Homo sapiens) (UniProt P00519); conditions: at 0.1 µM
[5] = molecular target: Tyrosine-protein kinase ABL1 (Homo sapiens) (UniProt P00519); conditions: at 1 µM
[6] = molecular target: ALK tyrosine kinase receptor (Homo sapiens) (UniProt Q9UM73); conditions: at 0.1 µM
[7] = molecular target: ALK tyrosine kinase receptor (Homo sapiens) (UniProt Q9UM73); conditions: at 1 µM
[8] = molecular target: Tyrosine-protein kinase ABL2 (Homo sapiens) (UniProt P42684); conditions: at 0.1 µM
[9] = molecular target: Tyrosine-protein kinase ABL2 (Homo sapiens) (UniProt P42684); conditions: at 1 µM
[10] = molecular target: Tyrosine-protein kinase receptor UFO (Homo sapiens) (UniProt P30530); conditions: at 0.1 µM;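 also: values are mean percent inhibition of AXL from the GSK PKIS screen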
Tyrosine-protein kinase receptor UFO (Homo sapiens), sequence (P30530 whole entry): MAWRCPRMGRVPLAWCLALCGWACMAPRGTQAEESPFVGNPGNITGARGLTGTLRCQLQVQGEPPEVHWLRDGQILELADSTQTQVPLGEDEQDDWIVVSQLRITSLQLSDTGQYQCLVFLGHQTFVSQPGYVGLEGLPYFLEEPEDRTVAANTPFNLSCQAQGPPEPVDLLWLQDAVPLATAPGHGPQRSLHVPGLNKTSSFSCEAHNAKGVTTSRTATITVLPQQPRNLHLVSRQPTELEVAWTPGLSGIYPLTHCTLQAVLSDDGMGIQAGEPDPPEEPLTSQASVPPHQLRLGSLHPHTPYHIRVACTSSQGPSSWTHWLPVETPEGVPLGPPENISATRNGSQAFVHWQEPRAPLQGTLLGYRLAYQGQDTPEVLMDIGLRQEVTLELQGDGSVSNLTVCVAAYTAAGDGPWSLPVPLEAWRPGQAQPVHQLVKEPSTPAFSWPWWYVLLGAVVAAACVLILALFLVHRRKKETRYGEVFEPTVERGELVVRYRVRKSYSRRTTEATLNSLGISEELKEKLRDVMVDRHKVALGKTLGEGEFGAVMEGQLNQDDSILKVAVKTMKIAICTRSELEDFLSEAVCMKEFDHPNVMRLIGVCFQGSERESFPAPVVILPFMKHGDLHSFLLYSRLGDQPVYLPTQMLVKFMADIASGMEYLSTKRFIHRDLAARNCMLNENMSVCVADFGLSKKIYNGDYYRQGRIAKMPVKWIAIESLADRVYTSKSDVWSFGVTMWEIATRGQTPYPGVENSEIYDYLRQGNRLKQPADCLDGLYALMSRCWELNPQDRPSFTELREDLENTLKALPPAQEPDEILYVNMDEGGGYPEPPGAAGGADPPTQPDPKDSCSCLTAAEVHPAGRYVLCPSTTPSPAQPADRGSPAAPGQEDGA

Tyrosine-protein kinase ABL2 (Homo sapiens), sequence (P42684 whole entry): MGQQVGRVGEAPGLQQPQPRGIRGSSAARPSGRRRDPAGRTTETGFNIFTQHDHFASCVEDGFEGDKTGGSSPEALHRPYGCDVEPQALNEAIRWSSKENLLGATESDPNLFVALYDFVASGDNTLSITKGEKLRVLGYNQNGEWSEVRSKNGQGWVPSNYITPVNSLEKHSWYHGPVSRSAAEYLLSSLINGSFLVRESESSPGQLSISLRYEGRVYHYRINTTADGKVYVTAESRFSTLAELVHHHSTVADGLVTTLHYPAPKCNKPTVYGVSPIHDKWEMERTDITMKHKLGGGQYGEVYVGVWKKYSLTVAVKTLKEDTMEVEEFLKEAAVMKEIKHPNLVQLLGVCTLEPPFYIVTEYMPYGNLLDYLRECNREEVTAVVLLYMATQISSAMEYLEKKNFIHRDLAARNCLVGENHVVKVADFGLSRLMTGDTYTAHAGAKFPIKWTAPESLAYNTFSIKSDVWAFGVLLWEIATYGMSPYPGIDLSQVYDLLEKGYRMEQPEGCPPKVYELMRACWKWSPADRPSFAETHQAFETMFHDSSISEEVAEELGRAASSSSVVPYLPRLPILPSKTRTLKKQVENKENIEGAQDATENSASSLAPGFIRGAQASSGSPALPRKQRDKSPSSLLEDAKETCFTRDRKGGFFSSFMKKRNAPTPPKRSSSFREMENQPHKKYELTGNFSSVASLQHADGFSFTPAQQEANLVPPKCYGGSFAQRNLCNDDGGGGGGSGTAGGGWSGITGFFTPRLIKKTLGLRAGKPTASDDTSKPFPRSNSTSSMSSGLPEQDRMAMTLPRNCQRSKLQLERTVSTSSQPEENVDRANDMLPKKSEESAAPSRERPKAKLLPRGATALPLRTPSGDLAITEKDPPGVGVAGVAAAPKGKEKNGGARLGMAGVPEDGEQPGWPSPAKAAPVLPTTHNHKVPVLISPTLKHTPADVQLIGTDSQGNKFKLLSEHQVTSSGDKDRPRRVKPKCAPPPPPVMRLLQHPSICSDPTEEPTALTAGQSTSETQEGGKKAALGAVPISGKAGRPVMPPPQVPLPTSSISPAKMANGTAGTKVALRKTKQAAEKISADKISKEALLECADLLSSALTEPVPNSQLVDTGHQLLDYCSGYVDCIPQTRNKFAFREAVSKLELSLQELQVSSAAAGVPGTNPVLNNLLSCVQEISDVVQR
ALK tyrosine kinase receptor (Homo sapiens), sequence (Q9UM73 19-1620 limits assumed): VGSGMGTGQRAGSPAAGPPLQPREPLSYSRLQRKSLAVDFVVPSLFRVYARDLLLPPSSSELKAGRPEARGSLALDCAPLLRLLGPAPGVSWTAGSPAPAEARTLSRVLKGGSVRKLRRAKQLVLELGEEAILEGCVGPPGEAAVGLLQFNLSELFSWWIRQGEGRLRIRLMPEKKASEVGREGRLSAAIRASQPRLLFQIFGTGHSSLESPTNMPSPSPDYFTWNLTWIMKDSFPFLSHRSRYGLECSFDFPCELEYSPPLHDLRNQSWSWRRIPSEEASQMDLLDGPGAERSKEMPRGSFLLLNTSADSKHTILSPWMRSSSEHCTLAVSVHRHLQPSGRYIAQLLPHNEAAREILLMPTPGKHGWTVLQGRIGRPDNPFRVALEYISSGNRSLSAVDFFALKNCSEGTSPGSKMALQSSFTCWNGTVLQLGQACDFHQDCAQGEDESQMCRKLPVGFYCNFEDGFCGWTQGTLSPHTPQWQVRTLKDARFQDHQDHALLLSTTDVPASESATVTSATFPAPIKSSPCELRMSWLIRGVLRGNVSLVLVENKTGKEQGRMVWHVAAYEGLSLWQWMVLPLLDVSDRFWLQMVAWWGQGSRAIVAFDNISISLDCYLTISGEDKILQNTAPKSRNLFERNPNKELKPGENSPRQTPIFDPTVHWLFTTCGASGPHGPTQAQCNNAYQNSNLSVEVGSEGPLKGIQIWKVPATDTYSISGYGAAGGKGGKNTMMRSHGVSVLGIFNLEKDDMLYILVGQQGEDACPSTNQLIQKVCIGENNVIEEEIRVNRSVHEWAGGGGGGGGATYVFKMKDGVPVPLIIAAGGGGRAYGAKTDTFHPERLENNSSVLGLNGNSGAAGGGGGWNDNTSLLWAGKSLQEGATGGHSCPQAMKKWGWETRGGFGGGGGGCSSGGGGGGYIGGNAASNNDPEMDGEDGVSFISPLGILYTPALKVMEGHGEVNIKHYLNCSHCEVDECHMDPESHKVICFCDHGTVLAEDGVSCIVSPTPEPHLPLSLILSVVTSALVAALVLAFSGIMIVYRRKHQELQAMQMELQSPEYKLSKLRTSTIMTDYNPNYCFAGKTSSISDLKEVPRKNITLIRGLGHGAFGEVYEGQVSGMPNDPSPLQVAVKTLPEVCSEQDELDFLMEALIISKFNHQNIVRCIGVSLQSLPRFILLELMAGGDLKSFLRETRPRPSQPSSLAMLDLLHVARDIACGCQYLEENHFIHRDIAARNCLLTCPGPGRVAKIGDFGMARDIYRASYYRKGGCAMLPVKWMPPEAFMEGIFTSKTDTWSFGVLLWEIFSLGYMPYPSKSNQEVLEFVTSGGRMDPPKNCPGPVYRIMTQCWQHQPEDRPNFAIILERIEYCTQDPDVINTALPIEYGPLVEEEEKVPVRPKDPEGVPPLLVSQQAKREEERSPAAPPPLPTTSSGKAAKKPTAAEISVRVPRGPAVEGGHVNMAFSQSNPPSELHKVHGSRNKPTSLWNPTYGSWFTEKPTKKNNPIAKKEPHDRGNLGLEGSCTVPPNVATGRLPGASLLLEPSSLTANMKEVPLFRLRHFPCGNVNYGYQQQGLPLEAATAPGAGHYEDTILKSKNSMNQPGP

Row | Compound | inhibition [1] | inhibition [2] | inhibition [3] | inhibition [4] | inhibition [5] | inhibition [6] | inhibition [7] | inhibition [8] | inhibition [9] | inhibition [10]
1 | Cc1cc(O)cc(C)c1/C=C/c1cncc(C(N)=O)c1 | 7.26% | 27.8% | 73.6% | 15.1% | 66% | 3.62% | 4.41% | 12.2% | 59.3% | -2.07%
2 | NS(=O)(=O)c1ccc(N/N=C2\C(=O)Nc3ccc(C(=O)NCc4ccncc4)cc32)cc1 | 12.8% | 4.33% | 19.1% | 2.78% | 15.2% | 1.39% | 4.24% | 2.79% | 9.41% | -1.05%
3 | Fc1ccc(Nc2nccc(-c3c(-c4ccc(C(F)(F)F)cc4)nn4ncccc34)n2)cc1F | 0.93% | 3.58% | 2.19% | 5.29% | 5.12% | 3.18% | 6.53% | 3.43% | 4.03% | -5.49%
4 | COc1ccc2ncn(-c3cc(O[C@H](C)c4ccccc4C(F)(F)F)c(C(N)=O)s3)c2c1 | 0.84% | -1.93% | -0.53% | 0.27% | 9.42% | -0.81% | 2.16% | 4.37% | 2.94% | 0.07%
5 | CCn1c(-c2nonc2N)nc2cncc(C(=O)NCCNC)c21 | 5.14% | 8.7% | 7.62% | 3.3% | 5.3% | 1.99% | 4.23% | 2.36% | 4.11% | -8.56%
6 | COc1cc2c(cc1Nc1nc(Nc3cccc(F)c3C(N)=O)c3cc[nH]c3n1)N(C(=O)CN1CCN(C(C)C)CC1)CC2 | 2.05% | -2.26% | 1.07% | -1.27% | -0.09% | 62.8% | 82.3% | -1.03% | -1.11% | -1.56%
7 | Cc1c2ccc(N(C)c3ccnc(Nc4cccc(S(N)(=O)=O)c4)n3)cc2nn1C | 52.2% | 43.4% | 83.3% | 16.7% | 64.5% | 1.38% | 18.8% | 19.5% | 62.8% | -8.43%
8 | c1cnn2ncc(-c3ccnc(NCCCN4CCOCC4)n3)c2c1 | 3.23% | 4.67% | 1.93% | 2.22% | 6.5% | 2.15% | 3.78% | 2.25% | 1.19% | -7.99%
9 | COC(=O)Nc1nc2ccc(Oc3ccc(NC(=O)Nc4cc(C(F)(F)F)ccc4F)cc3)cc2s1 | 92.6% | 32.2% | 75.7% | 42.7% | 79.8% | 0.95% | 6.26% | 51.4% | 73.6% | 13.7%
10 | COC(=O)Nc1nc2cc(Oc3ccc(NC(=O)Nc4ccccc4)cc3)ccc2[nH]1 | 31.3% | 6.49% | 18.9% | 5.66% | 11.3% | 1.19% | 2.23% | 9.07% | 16.8% | -7.01%
11 | CCCNc1cccc(-n2ncc3c(N/N=C/c4ccncc4)ncnc32)c1 | 85.8% | 42.4% | 86.2% | 24.3% | 75.3% | 0.42% | 3.35% | 11.6% | 61.9% | 2.01%
12 | NC(=O)c1ccc2c(-c3ccnc(NCCCO)n3)c(-c3ccc(F)cc3)nn2c1 | 6.37% | 7.28% | 8.72% | 4.37% | 13.2% | 3.18% | 7.82% | 4.85% | 10.1% | -6.77%
13 | Nc1nccc(-c2c(-c3ccc(F)cc3)ncn2C2CCNCC2)n1 | 1.38% and 1.78% | -2.62% and 1.74% | 3.43% and 4.65% | -2.44% and 0.45% | 7.89% and 5.4% | -2.83% and 0.4% | -1.85% and 1.82% | -2.01% and -0.73% | 3% and 19.3% | 3.6% and 1.09%
14 | CCOc1ccc2c(-c3ccnc(Nc4cc(OC)cc(C(F)(F)F)c4)n3)cnn2n1 | 3.15% | 2.66% | 7.81% | 5.8% | 11.5% | -0.08% | 1.27% | 6.07% | 9.53% | 0.45%
15 | COc1ccc(-c2nn3ncccc3c2-c2ccnc(Nc3ccc(F)c(F)c3)n2)cc1 | 16.6% | 5.29% | 17.1% | 3.82% | 14.7% | 2.49% | 8.04% | 2.7% | 11.9% | -1.84%
16 | CCN1CCC(C(=O)Nc2n[nH]c3nnc(-c4cccc(F)c4F)cc23)CC1 | 1.7% | -0.98% | -1.38% | 0.49% | 0.51% | 0.15% | 1.71% | 1.05% | 1.43% | 1.6%

Row | Compound | inhibition [1] | inhibition [2] | inhibition [3] | inhibition [4] | inhibition [5] | inhibition [6] | inhibition [7] | inhibition [8] | inhibition [9] | inhibition [10]
17 | CC1(C)CC(n2cnc(-c3ccc(F)cc3)c2-c2ccnc(N)n2)CC(C)(C)N1 | 4.98% | 8% | 5.3% | -0.56% | 4.28% | -0.41% | 1.55% | -1.89% | 1.01% | -0.07%
18 | CNC(=O)c1ncccc1Nc1nc(Nc2cc3c(cc2OC)CCCN3C(=O)CN(C)C)nc2[nH]ccc12 | 2.23% | 3.84% | 3.74% | 4.98% | 7.6% | 94.4% | 90.8% | 2.06% | 5.83% | 10.8%
19 | COc1cccc(Nc2nccc(-c3cnn4ncccc34)n2)c1 | 30% | 7.39% | 39.2% | 4.97% | 40.9% | 5.36% | 32.3% | 6.41% | 44.2% | -0.07%
20 | Fc1cccc(COc2ccc(Nc3ncncc3C#Cc3ccccc3)cc2Cl)c1 | 5.21% | 2.86% | 4.69% | 4.16% | 11.3% | 2.52% | 4.64% | 3.23% | 1.72% | -5.96%
21 | CS(=O)(=O)CCNCc1ccc(-c2ccc3ncnc(Nc4ccc(OCc5cccc(C(F)(F)F)c5)cc4)c3c2)o1 | 2.39% | 2.96% | 3.54% | 6.46% | 8.69% | 3% | 5.12% | 4.21% | 8.35% | -6.74%
22 | COc1cc(N2CCN(C(C)C)CC2)ccc1Nc1nc(Nc2cccc(F)c2C(=O)O)c2cc[nH]c2n1 | 7.98% | 4.3% | 5.73% | 5.38% | 5.63% | 68.1% | 80.7% | 4.02% | 5.35% | 2.71%
23 | CS(=O)(=O)Nc1ccc(-c2ccc3c(NC(=O)C4CC4)n[nH]c3c2)cc1 | 16.9% | 5.2% | 9.04% | 3.79% | 9.67% | 3.16% | 11% | 2.46% | 4.71% | -3.54%
24 | Nc1ncnc2occ(-c3ccc(NC(=O)Nc4cc(C(F)(F)F)ccc4F)cc3)c12 | 91.1% and 85% | 10.7% and 5.56% | 44.9% and 29.1% | 10.9% and 4.97% | 58.9% and 35.7% | 2.84% and -1.14% | 22.8% and 12.6% | 25.2% and 23.9% | 64.2% and 56.4% | -3.96% and -3.19%
25 | Nc1nonc1-c1nc2cnccc2n1C1CC1 | 2.56% and 3.11% | 3.83% and 3.92% | 4.12% and 4.54% | 5.16% and -2.65% | 8.03% and 2.25% | 2.63% and -1.89% | 5.84% and 0.48% | 3.44% and -2.1% | 5.37% and -2.96% | -7.63% and -3.39%
26 | O=C(Nc1n[nH]c2nnc(-c3cccnc3)cc12)C1CC1 | 3.43% | 0.48% | 3.53% | 3.47% | 6.91% | 0.19% | 1.54% | 0.77% | 3.61% | 0.08%
27 | CS(=O)(=O)CCNCc1ccoc1-c1ccc2ncnc(Nc3ccc(OCc4ccccc4)cc3)c2c1 | 0.75% | 0.71% | -0.62% | 2.05% | 0.92% | -0.16% | 1.21% | 1.41% | 3.46% | -0.99%
28 | O=C(O[C@H]1CN[C@H](C#Cc2cc3ncnc(Nc4ccc(OCc5cccc(F)c5)c(Cl)c4)c3s2)C1)N1CCOCC1 | 6.54% | 2.93% | 5.78% | 1.93% | 3.32% | 7.04% | 6.43% | 0.82% | 0.68% | -7.05%
29 | COc1cc(N2CCN(C(C)C)CC2)ccc1Nc1nc(Nc2cccc3ncccc23)c2cc[nH]c2n1 | 0.12% | 0.03% | 2.91% | 1.91% | 9.59% | 51.7% | 86.3% | 4.93% | 8.07% | 1.7%
30 | Cc1cc(O)cc(C)c1/C=C/c1cncc(C(=O)OC(C)(C)C)c1 | 4.07% | 9.34% | 38.4% | 5.51% | 31.9% | 3.06% | 5.54% | 8.31% | 36.2% | -3.22%
31 | CN(c1ccc(NC(=O)NCCN2CCOCC2)cc1)c1ccnc(Nc2ccc(CS(C)(=O)=O)cc2)n1 | 30.3% | 6.51% | 22.1% | 4.29% | 21.8% | 2.33% | 5.11% | 6.09% | 36% | -1.83%
